This passage reports cell number and H1.0 immunofluorescence intensity results from the supplement of paper PMC7156485.

Common to all, as to conditions: concentration: 10 µM; 24 h
The test system of test [1] is HCC1569. The test is described as follows: cell number relative to DMSO (% of DMSO); higher = more cells (less growth inhibition / toxicity). Summed up: (§1)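 Cells were seeded at 800 per well in 384-well plates with RPMI containing 10% FBS; both HCC1569 and TDF lines were used. Compounds were added at 10 µM for 24 h at 37 °C, in triplicate, before fixation in 3.7% formaldehyde and staining with a rabbit anti-H1.0 antibody, an AlexaFluor 647 secondary and DAPI. H1.0 nuclear intensity or cell number is reported as percent of the plate control using the median of replicates, and HCC1569 values were smoothed for positional effects.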

Test [2] concerns TDF. The test is described as above. Summed up:
as §1

For test [3], the system named is TDF. The test is described as follows: H1.0 immunofluorescence intensity relative to DMSO (% of DMSO); higher = stronger H1.0 induction, active = 120 or more. Summed up:
as §1

Test [4] has as its system HCC1569. The test is described as follows: H1.0 immunofluorescence intensity relative to DMSO (% of DMSO); higher = stronger H1.0 induction, active = 140 or more. Summed up:
as §1
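For H1.0 immunofluorescence intensity relative to DMSO in this document: TDF is a line of transformed human dermal fibroblasts of mesenchymal origin.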
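For cell number relative to DMSO in this document: TDF denotes transformed human dermal fibroblasts of mesenchymal origin.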

As to `CC(N)(Cc1ccc(O)c(O)c1)C(=O)O` (racemic), the cell number in test [1] and in test [2] was 101 in each case. Also, the H1.0 immunofluorescence intensity was 90.9 (inactive) in test [3] and 98.2 (inactive) in test [4].

With `COC(=O)c1c(-c2cc(OC)c(OC)c(OC)c2)c2ccc(OCc3ccccn3)cc2c(=O)n1-c1ccc(N)cc1.O=S(=O)(O)O`, the values for the cell number in test [1] and in test [2] were 100 and 113, respectively. Moreover, the H1.0 immunofluorescence intensity is 95.1 (inactive) in test [3] and 102 (inactive) in test [4].

`CCCCCCCC/C=C\CCCCCCC(O)C(=O)O` (configuration not stated) [(9Z)-2-hydroxy-9-octadecenoic acid]: the cell number was 100 in test [1] and 88.9 in test [2]. Also, the H1.0 immunofluorescence intensity in test [3] was 102 (inactive); in test [4], 91.2 (inactive).

For the compound `COc1ccccc1N1CCN(CC(O)COc2cccc3ccccc23)CC1.Cl.Cl` (configuration not stated) [Naftopidil dihydrochloride], the results for the cell number in test [1] and in test [2] were 101 and 106, respectively. The H1.0 immunofluorescence intensity in test [3] and in test [4] was 101 (inactive) in each case.

Take `Cc1ccc(N(CC2=NCCN2)c2cccc(O)c2)cc1` [Phentolamine]: the figures for the cell number in test [1] and in test [2] were 107 and 100, respectively. Moreover, the H1.0 immunofluorescence intensity in test [3] was 99.7 (inactive); in test [4] it was 96.6 (inactive).

Regarding `CC(C)NCC(O)COc1cccc2ccccc12.Cl` [(S)-Propranolol hydrochloride], the cell number in test [1] worked out at 74.5; in test [2], 95.9. Also, the H1.0 immunofluorescence intensity was 87.7 (inactive) in test [3] and 230 (active) in test [4].

Turning to `CCC1OC(=O)C(C)C(OC2CC(C)(OC)C(O)C(C)O2)C(C)C(OC2OC(C)CC(N(C)C)C2O)C(C)(OC)CC(C)C(=O)C(C)C(O)C1(C)O` (configuration not stated) [Clarithromycin], the cell number in test [1] was 98.4; in test [2], 93. Besides, the H1.0 immunofluorescence intensity is 94.3 (inactive) in test [3] and 94.6 (inactive) in test [4].

`O=C1CN2Cc3c(ccc(Cl)c3Cl)NC2=N1` [Anagrelide]: the cell number in test [1] was found to be 103; in test [2] it was 110. Further, the H1.0 immunofluorescence intensity in test [3] is 92.9 (inactive); in test [4], 98.7 (inactive).

With `O=C(C=Cc1ccc(O)c(O)c1)OC1CC(O)(C(=O)O)CC(O)C1O` (configuration not stated) [Chlorogenic acid], the cell number in test [1] turned out to be 100; in test [2] it was 98.2. Also, the H1.0 immunofluorescence intensity in test [3] is 103 (inactive); in test [4], 100 (inactive).

For the compound `CCCCCCCCC=CCCCCCCCC(=O)OCC(O)COP(=O)(O)O` (configuration not stated) [Lysophosphatidic acid], the results for the cell number in test [1] and in test [2] were 101 and 104, respectively. Besides, the H1.0 immunofluorescence intensity in test [3] was 96.9 (inactive); in test [4], 105 (inactive).

As to `C[N+](C)(C)C(Cc1c[nH]c(=S)[nH]1)C(=O)[O-]` (configuration not stated) [Ergothioneine], the cell number in test [1] turned out to be 100; in test [2] it was 103. Besides, the figures for the H1.0 immunofluorescence intensity in test [3] and in test [4] were 101 (inactive) and 99.9 (inactive), respectively.

On to `Cc1[nH]c2ccccc2c1CCNC(=O)c1ccccc1F` [2-fluoro-N-[2-(2-methyl-1H-indol-3-yl)ethyl]benzamide], for which the values for the cell number in test [1] and in test [2] were 100 and 106, respectively. Also, the H1.0 immunofluorescence intensity in test [3] is 110 (inactive); in test [4] it was 93.6 (inactive).

Consider `CNc1cc2c(Nc3cccc(Br)c3)ncnc2cn1`, for which the cell number came out at 87.2 in test [1] and 95.7 in test [2]. Further, the results for the H1.0 immunofluorescence intensity in test [3] and in test [4] were 91.3 (inactive) and 135 (inactive), respectively.

Consider `NC(N)=NCc1cccc(I)c1` [N-(3-iodobenzyl)guanidine], for which the cell number in test [1] was determined as 108; in test [2], 97.3. For the same compound, the values for the H1.0 immunofluorescence intensity in test [3] and in test [4] were 104 (inactive) and 105 (inactive), respectively.

With `CC1(C)CCC(C)(C)c2cc(C3(c4ccc(C(=O)O)cc4)OCCO3)ccc21`, the cell number in test [1] turned out to be 100; in test [2] it was 99. Moreover, the H1.0 immunofluorescence intensity in test [3] is 92.3 (inactive); in test [4], 92.2 (inactive).

Consider `CC1OC(OC2C(Oc3cc(O)c4c(=O)c(O)c(-c5ccc(O)cc5)oc4c3)OC(CO)C(O)C2O)C(O)C(O)C1O` (configuration not stated) [Kaempferol-7-neohesperidoside], for which the cell number is 98.8 in test [1] and 99.4 in test [2]. In addition, the H1.0 immunofluorescence intensity was 95.8 (inactive) in test [3] and 87.9 (inactive) in test [4].

Regarding `COc1ccc(C(=O)Nc2c(Cl)cncc2Cl)cc1OC1CCCC1`, the cell number in test [1] worked out at 102; in test [2] it was 93.3. In addition, the H1.0 immunofluorescence intensity in test [3] is 91 (inactive); in test [4], 106 (inactive).

As to `Oc1cc2c(cc1O)CN(C(=S)NCCc1ccc(Cl)cc1)CCC2` [Capsazepine], the values for the cell number in test [1] and in test [2] were 106 and 112, respectively. Besides, the H1.0 immunofluorescence intensity in test [3] is 91.8 (inactive); in test [4], 86.2 (inactive).

With `CCN1CCN(c2cc3c(cc2F)c(=O)c(C(=O)O)cn3C2CC2)CC1` [Enrofloxacin], the results for the cell number in test [1] and in test [2] were 101 and 106, respectively. In addition, the values for the H1.0 immunofluorescence intensity in test [3] and in test [4] were 96.4 (inactive) and 110 (inactive), respectively.

As to `COc1cc(Br)c(CC2c3cc(OC)c(OC)cc3CCN2C)cc1OC` (racemic), the cell number in test [1] amounted to 99.7; in test [2], 98.5. The H1.0 immunofluorescence intensity in test [3] was 97.8 (inactive); in test [4] it was 97.6 (inactive).

Regarding `Brc1c(Br)c(Br)c2n[nH]nc2c1Br` [TBB - 4,5,6,7-Tetrabromobenzotriazole], the cell number in test [1] was found to be 104; in test [2], 96.4. Besides, the H1.0 immunofluorescence intensity in test [3] was 99.2 (inactive); in test [4], 104 (inactive).

On to `CC1CN(c2c(F)c(N)c3c(=O)c(C(=O)O)cn(C4CC4)c3c2F)CC(C)N1` (configuration not stated) [Sparfloxacin], for which the values for the cell number in test [1] and in test [2] were 104 and 103, respectively. Besides, the H1.0 immunofluorescence intensity in test [3] is 95.6 (inactive); in test [4] it was 106 (inactive).

Turning to `O=c1cc(-c2ccccc2)oc2cc(O)ccc12` [7-Hydroxyflavone], the cell number was 103 in test [1] and 104 in test [2]. For the same compound, the H1.0 immunofluorescence intensity in test [3] was 96.8 (inactive); in test [4], 88.8 (inactive).
